Experimental data: the supplement of paper PMC8728848
About 410 targets per protein were measured; listed, in parts, are those with the strongest signals and a random draw of the rest.

What was measured:
Test in all cases: glycan array binding signal (z-score within array); higher = stronger binding
Conditions in all cases: glycan notation: IUPAC condensed, linker removed
[1] = target: Fuc(a1-2)Gal(b1-3)GlcNAc(b1-2)Man(a1-3)[Fuc(a1-2)Gal(b1-3)GlcNAc(b1-2)Man(a1-6)]Man(b1-4)GlcNAc(b1-4)[Fuc(a1-6)]GlcNAc
Summary of the method: (§1)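 Glycan array data came from 3228 arrays in the Consortium for Functional Glycomics database, and only arrays with an available protein sequence were kept. Glycan names were put into IUPAC-condensed notation, and columns mapping to the same glycan were averaged. The binding signal is a within-array Z-score, averaged across arrays of one protein sequence run at different concentrations or buffers and across linkers. A negative Z-score can be read as non-binding.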

[2] = target: Fuc(a1-2)Gal(b1-3)[Fuc(a1-4)]GlcNAc(b1-3)[Fuc(a1-3)[Gal(b1-4)]GlcNAc(b1-6)]Gal(b1-4)Glc
Summary of the method: as §1

[3] = target: Fuc(a1-2)Gal(b1-3)[Fuc(a1-4)]GlcNAc(b1-3)[Gal(b1-4)GlcNAc(b1-6)]Gal(b1-4)Glc
Summary of the method: as §1

[4] = target: Fuc(a1-2)Gal(b1-4)[Fuc(a1-3)]GlcNAc(b1-3)GalNAc
Summary of the method: as §1

[5] = target: Fuc(a1-2)[Gal(a1-3)]Gal(b1-4)Glc
Summary of the method: as §1

[6] = target: Fuc(a1-2)[Gal(a1-3)]Gal(b1-4)GlcNAc(b1-3)GalNAc
Summary of the method: as §1

[7] = target: Fuc(a1-2)[GalNAc(a1-3)]Gal
Summary of the method: as §1

[8] = target: Fuc(a1-2)[GalNAc(a1-3)]Gal(b1-3)GlcNAc(b1-3)GalNAc
Summary of the method: as §1

[9] = target: Fuc(a1-2)[GalNAc(a1-3)]Gal(b1-4)[Fuc(a1-3)]GlcNAc
Summary of the method: as §1

[10] = target: Fuc(a1-2)[GalNAc(a1-3)]Gal(b1-4)[Fuc(a1-3)]GlcNAc(b1-3)GalNAc
Summary of the method: as §1

[11] = target: Fuc(a1-2)[GalNAc(b1-3)]Gal
Summary of the method: as §1

[12] = target: Fuc(a1-3)[Gal(b1-4)]Glc6S
Summary of the method: as §1

[13] = target: Fuc(a1-3)[Gal(b1-4)]GlcNAc(b1-3)GalNAc
Summary of the method: as §1

[14] = target: Gal(b1-3)[Fuc(a1-4)]GlcNAc(b1-2)Man(a1-3)[Gal(b1-3)[Fuc(a1-4)]GlcNAc(b1-2)Man(a1-6)]Man(b1-4)GlcNAc(b1-4)GlcNAc
Summary of the method: as §1

[15] = target: Gal(b1-3)[Fuc(a1-4)]GlcNAc(b1-2)Man(a1-3)[Gal(b1-3)[Fuc(a1-4)]GlcNAc(b1-2)Man(a1-6)]Man(b1-4)GlcNAc(b1-4)[Fuc(a1-6)]GlcNAc
Summary of the method: as §1

Gal(b1-4)Glc6S = target: Gal(b1-4)Glc6S
Summary of the method: as §1

[16] = target: Gal(b1-4)GlcNAc(b1-2)[Gal(b1-4)GlcNAc(b1-4)]Man(a1-3)[GlcNAc(b1-4)][Gal(b1-4)GlcNAc(b1-2)Man(a1-6)]Man(b1-4)GlcNAc(b1-4)GlcNAc
Summary of the method: as §1

[17] = target: Gal(b1-4)GlcNAc(b1-3)Gal(b1-4)[Fuc(a1-3)GlcNAc(b1-6)]Gal(b1-4)Glc
Summary of the method: as §1

Gal3S6S(b1-4)GlcNAc6S = target: Gal3S6S(b1-4)GlcNAc6S
Summary of the method: as §1

[18] = target: GalNAc(a1-3)GalNAc(b1-3)Gal(a1-4)Gal(b1-4)Glc
Summary of the method: as §1

GalNAc(b1-6)GalNAc = target: GalNAc(b1-6)GalNAc
Summary of the method: as §1

Glc(a1-6)Glc(a1-6)Glc = target: Glc(a1-6)Glc(a1-6)Glc
Summary of the method: as §1

GlcA(b1-3)GlcNAc = target: GlcA(b1-3)GlcNAc
Summary of the method: as §1

[19] = target: GlcNAc(a1-4)Gal(b1-4)GlcNAc(b1-3)Gal(b1-4)GlcNAc(b1-3)Gal(b1-4)GlcNAc
Summary of the method: as §1

[20] = target: GlcNAc(b1-2)Man(a1-3)[GlcNAc(b1-2)Man(a1-6)]Man(b1-4)GlcNAc(b1-4)GlcNAc
Summary of the method: as §1

[21] = target: GlcNAc(b1-3)Gal(b1-4)GlcNAc(b1-3)Gal(b1-4)GlcNAc
Summary of the method: as §1

GlcNAc(b1-3)GalNAc = target: GlcNAc(b1-3)GalNAc
Summary of the method: as §1

[22] = target: GlcNAc(b1-3)[GlcNAc(b1-4)][GlcNAc(b1-6)]GlcNAc
Summary of the method: as §1

Kdn(a2-3)Gal(b1-3)GlcNAc = target: Kdn(a2-3)Gal(b1-3)GlcNAc
Summary of the method: as §1

[23] = target: Man(a1-2)Man(a1-3)[Man(a1-2)Man(a1-6)]Man(a1-6)[Man(a1-2)Man(a1-2)Man(a1-3)]Man
Summary of the method: as §1

B1: pullulanase (Streptococcus pyogenes), Q8KLP1 (protein)
chain: MKKKVNQGSKRYQYLLKKWGIGFVIAATGTVMLGCIPSILTHQVAAKTIVGLARDEAQQGDGNAKSGDGFQSSSKEAKPVLDSSSANPASIAEHHLRMHFKTLPAGESLGSLGLWVWGDVDQPSKDWPNGAITMTKAKKDDYGYYLDVPLAAKHRQQVSYLINNKAGENLSKDQHIPLLTPKMNEVWIDENYHAHAYRPLKKGYLRINYHNQSGHYDNLAVWTFKDVKTPTTDWPNGLDLSHKGPYGAYVDVPLKEGANEIGFLILDKSKTGDAIKVQPKDYLFKELDNHTQVFVKDTDPKVYNNPYYIDQVSLKGAEQTTPNEIKAIFTTLDGLDEDAVKQNIKITDKAGKTVAIDELTLDKDKSVMTLKGDFKAQGAVYTVTFGEVSQVARQSWQLKDKLYAYDGELGATLAKDGSVDLALWSPSADSVKVVVYDKQDQTKVVGQADLTKSDKGVWRAHLTSDSVKGISDYTGYYYLYEITRGQEKVMVLDPYAKSLAAWNDATATDDIKTAKAAFIDPSKLGPTGLDFAKINNFKKREDAIIYEAHVRDFTSDKALEGKLTHPFGTFSAFVEQLDYLKDLGVTHVQLLPVLSYFYANELDKTRSTAYTSSDNNYNWGYDPQHYFALSGMYSANPNDPALRIAELKNLVNEIHKRGMGVIFDVVYNHTARTYLFEDLEPNYYHFMNADGTARESFGGGRLGTTHAMSRRILVDSITYLTREFKVDGFRFDMMGDHDAAAIEQAFKAAKAINPNTIMIGEGWRTYQGDEGKKEIAADQDWMKATNTVGVFSDDIRNTLKSGFPNEGTAAFITGGAKNLEGLFKTIKAQPSNFEADAPGDVVQYIAAHDNLTLHDVIAKSINKDPKVAEEEIHKRIRLGNTMILTAQGTAFIHSGQEYGRTKQLLNPDYKTKVSDDKVPNKATLIDAVAQYPYFIHDSYDSSDAVNHFDWAKATDSIAHPISNQTKAYTQGLIALRRSTDAFTKATKAEVDRDVTLITQAGQDGIQQEDLIMGYQTVASNGDRYAVFVNADNKTRKVVLPQAYRYLLGAQVLADAEQVGVTAIAKPKGVQFTKEGLTIDGLTALVLKVSSKTANPSQQKSQTDNHQTKTPDGSKDLDKSLMTRPKRAKTNQKLPKTGEAPSKGLLAAGVALLLLAISLLMKRQKD
For B1, the “glycan array binding signal (z-score)” value [1] was 1.26, the “glycan array binding signal (z-score)” value [2] was 4.09 and the “glycan array binding signal (z-score)” value [3] was -1.13. For the same binder, the “glycan array binding signal (z-score)” value [4] was 3.14, the “glycan array binding signal (z-score)” value [5] was -0.403 and the “glycan array binding signal (z-score)” value [6] was -0.009. For the same binder, the “glycan array binding signal (z-score)” value [7] was -0.236, the “glycan array binding signal (z-score)” value [8] was 2.51 and the “glycan array binding signal (z-score)” value [9] was -0.025. For the same binder, the “glycan array binding signal (z-score)” value [10] was 1.05, the “glycan array binding signal (z-score)” value [11] was -0.628 and the “glycan array binding signal (z-score)” value [12] was -0.252. For the same binder, the “glycan array binding signal (z-score)” value [13] was 0.189, the “glycan array binding signal (z-score)” value [14] was 6.24 and the “glycan array binding signal (z-score)” value [15] was 2.86. The “glycan array binding signal (z-score)” value (Gal(b1-4)Glc6S) was -0.375, the “glycan array binding signal (z-score)” value [16] was 0.829 and the “glycan array binding signal (z-score)” value [17] was -0.926. The “glycan array binding signal (z-score)” value (Gal3S6S(b1-4)GlcNAc6S) was -0.367, the “glycan array binding signal (z-score)” value [18] was -1.28 and the “glycan array binding signal (z-score)” value (GalNAc(b1-6)GalNAc) was -0.145. For the same binder, the “glycan array binding signal (z-score)” value (Glc(a1-6)Glc(a1-6)Glc) was 2.49, the “glycan array binding signal (z-score)” value (GlcA(b1-3)GlcNAc) was 2.61 and the “glycan array binding signal (z-score)” value [19] was 0.594. For the same binder, the “glycan array binding signal (z-score)” value [20] was -0.014, the “glycan array binding signal (z-score)” value [21] was -1.14 and the “glycan array binding signal (z-score)” value (GlcNAc(b1-3)GalNAc) was 0.154. For the same binder, the “glycan array binding signal (z-score)” value [22] was -0.834, the “glycan array binding signal (z-score)” value (Kdn(a2-3)Gal(b1-3)GlcNAc) was -0.039 and the “glycan array binding signal (z-score)” value [23] was 0.204.
